The source of these data is PubChem BioAssay.

Structures are written as SMILES. Activity calls are given as the source filed them.

Experiment [1] concerns Plasmodium falciparum Sir2 (PF13_0152, Sir2A). Description: Plasmodium falciparum Sir2A binding compounds – biochemical, small-molecule microarray, 635 nm fluorescence, primary screen (AID 1098).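 Note: score merges spot fluorescence intensity with its signal-to-noise ratio.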 Particulars: fluorescence 635 nm, higher = more signal.
Experiment [2] is described as follows: probe aDKK1 binding to arrayed compounds – biochemical, biotinylated probe, 635/667 nm fluorescence, primary screen (AID 1099).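 Note: score merges 667nm spot fluorescence with signal to noise across triplicate slides; reference of the scale not given here.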 The following applies: small-molecule microarray, higher = more signal.
The nature of experiment [3]: probe aCHRDL2 binding to arrayed compounds – biochemical, biotinylated probe, 635/667 nm fluorescence, primary screen (AID 1100). The following applies: small-molecule microarray, higher = more signal.
Experiment [4] in a line: change in splice reporter luminescence, either direction, cell-based, HEK293, spliceosome inhibition project, primary screen (AID 1101).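 Note: HEK293 cells carrying a splicing-competent luciferase reporter gene; test concentration not given here.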 The following applies: HEK293 splicing luciferase reporter, 24 h, higher = more signal, called active from +8 up or from −8 down. A general note: A reporter such as luciferase makes a cellular process visible.
Experiment [5] deals with Fibroblast growth factor 10 (Homo sapiens) (UniProt O15520). Description: compounds binding fibroblast growth factor 10 – biochemical, small-molecule microarray, 635 nm fluorescence, primary screen (AID 1102). The following applies: FGF10 binding, fluorescence 635 nm, higher = more signal.
The subject of experiment [6] is glycogen synthase kinase-3 (GSK3A per assay name; protocol says GSK3B). Description: compounds binding glycogen synthase kinase-3 – biochemical, small-molecule microarray, 635 nm fluorescence, GSK3A, primary screen (AID 1103). Note: the record names both GSK3A and GSK3B. The following applies: fluorescence 635 nm, higher = more signal.
In experiment [7] the target is Epidermal growth factor receptor (Homo sapiens) (UniProt P00533). Description: compounds binding epidermal growth factor receptor – biochemical, small-molecule microarray, 635 nm fluorescence, primary screen (AID 1104).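 Note: score merges 667 nm emission intensity with spot signal to noise over triplicate slides.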 The following applies: EGFR binding, higher = more signal.
The target of experiment [8] is Follistatin-related protein 3 (Homo sapiens) (UniProt O95633). Description: compounds binding follistatin-related protein 3 – biochemical, small-molecule microarray, 635 nm fluorescence, primary screen (AID 1105).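 Note: score merges emission near 667 nm and signal to noise per printed spot across three slides.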 The following applies: FSTL3 binding, higher = more signal.
Experiment [9] deals with Dickkopf-related protein 1 (Homo sapiens) (UniProt O94907). Description: small molecules binding DKK1 protein – biochemical, small-molecule microarray, 635 nm fluorescence scan, primary screen (AID 1106).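 Note: score merges emission near 667 nm with signal to noise over three replicate slides.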 The following applies: higher = more signal.
Experiment [10] has as its system Inhibin beta A chain (activin A). Description: small molecules binding activin A – biochemical, small-molecule microarray, 635 nm fluorescence scan, primary screen (AID 1107).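 Note: mouse activin A protein probed at 4.33 µg/mL on printed slides; score merges bound-protein fluorescence near 667 nm with spot signal-to-noise.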 Particulars: INHBA, higher = more signal.

Chain of Fibroblast growth factor 10 (Homo sapiens) (O15520 whole entry, looked up): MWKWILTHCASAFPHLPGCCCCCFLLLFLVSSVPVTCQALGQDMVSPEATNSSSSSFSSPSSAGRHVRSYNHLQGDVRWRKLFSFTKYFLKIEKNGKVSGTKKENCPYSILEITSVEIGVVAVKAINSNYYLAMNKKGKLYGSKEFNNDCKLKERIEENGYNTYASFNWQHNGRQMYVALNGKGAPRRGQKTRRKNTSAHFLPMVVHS
Chain of Epidermal growth factor receptor (Homo sapiens) (P00533 whole entry, looked up): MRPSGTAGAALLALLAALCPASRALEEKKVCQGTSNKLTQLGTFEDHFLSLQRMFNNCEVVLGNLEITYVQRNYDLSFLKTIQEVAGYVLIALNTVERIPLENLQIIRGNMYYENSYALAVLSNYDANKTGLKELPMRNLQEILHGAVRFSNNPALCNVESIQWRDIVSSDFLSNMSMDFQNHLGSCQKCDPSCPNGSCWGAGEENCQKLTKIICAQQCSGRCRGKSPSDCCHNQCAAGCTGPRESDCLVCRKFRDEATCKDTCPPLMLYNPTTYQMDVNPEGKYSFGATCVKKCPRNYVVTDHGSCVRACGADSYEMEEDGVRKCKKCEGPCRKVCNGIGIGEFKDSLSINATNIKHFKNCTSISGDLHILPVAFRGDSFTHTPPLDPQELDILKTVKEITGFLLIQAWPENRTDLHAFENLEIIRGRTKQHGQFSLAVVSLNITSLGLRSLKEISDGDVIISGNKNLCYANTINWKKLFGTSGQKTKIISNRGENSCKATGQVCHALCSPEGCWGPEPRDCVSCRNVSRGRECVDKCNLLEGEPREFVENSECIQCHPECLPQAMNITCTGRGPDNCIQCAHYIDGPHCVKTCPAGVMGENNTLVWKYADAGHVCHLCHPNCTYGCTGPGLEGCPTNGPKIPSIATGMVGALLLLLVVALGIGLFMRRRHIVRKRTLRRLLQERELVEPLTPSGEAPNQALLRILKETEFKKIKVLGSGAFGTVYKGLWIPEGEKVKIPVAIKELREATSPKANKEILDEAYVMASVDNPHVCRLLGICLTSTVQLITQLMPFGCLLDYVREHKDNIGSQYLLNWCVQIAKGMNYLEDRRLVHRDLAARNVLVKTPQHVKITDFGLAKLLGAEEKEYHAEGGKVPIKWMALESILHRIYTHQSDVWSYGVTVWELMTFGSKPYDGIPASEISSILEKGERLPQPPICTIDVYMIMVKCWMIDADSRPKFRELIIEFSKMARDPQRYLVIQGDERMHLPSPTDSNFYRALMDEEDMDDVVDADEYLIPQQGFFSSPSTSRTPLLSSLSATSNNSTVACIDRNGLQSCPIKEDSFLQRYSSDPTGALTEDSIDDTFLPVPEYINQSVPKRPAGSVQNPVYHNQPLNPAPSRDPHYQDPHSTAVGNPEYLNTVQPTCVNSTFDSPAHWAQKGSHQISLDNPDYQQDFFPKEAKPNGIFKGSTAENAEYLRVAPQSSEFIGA
Chain of Dickkopf-related protein 1 (Homo sapiens) (O94907 whole entry, looked up): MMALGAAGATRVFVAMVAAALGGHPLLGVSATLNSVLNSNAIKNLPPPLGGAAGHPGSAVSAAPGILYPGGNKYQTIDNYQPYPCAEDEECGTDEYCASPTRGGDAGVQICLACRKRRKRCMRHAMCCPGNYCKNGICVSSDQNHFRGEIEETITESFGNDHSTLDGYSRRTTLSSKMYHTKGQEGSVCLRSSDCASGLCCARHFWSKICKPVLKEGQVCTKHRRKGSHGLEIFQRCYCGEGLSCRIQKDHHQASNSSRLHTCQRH
Chain of Follistatin-related protein 3 (Homo sapiens) (O95633 whole entry, looked up): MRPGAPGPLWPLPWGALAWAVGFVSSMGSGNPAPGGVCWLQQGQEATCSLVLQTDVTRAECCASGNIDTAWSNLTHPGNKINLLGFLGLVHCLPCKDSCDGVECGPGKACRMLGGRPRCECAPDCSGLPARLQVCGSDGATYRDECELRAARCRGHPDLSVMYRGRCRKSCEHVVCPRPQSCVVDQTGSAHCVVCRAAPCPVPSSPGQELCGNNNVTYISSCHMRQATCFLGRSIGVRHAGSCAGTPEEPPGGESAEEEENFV

For the compound `CO[C@H]1COC(=O)[C@@H]2CCCN2C(=O)CC=C[C@@H](C)[C@H](OC)COC(=O)[C@@H](OCc2ccccc2)C=C[C@@H]1C`, the composite z-score in experiment [1] is 0.695; in [2], -0.665; in [3] it was -1.24; in experiment [5], 0.163; in experiment [6], 0.484; in experiment [7], 0.547. In addition, the composite z-score came to 0.907 in experiment [8], 1.75 in [9] and 1.58 in experiment [10]. The z-score in experiment [4] was -1.63 (inactive).
`C#CCCCON=C1C[C@@H](O)[C@@H](O)[C@@H]2[C@@H]3C(=O)N(c4ccc(F)cc4F)C(=O)[C@@H]3CC[C@H]12`: the composite z-score in [1] is 0.87; in experiment [2], -0.177; in [3], -0.86; in experiment [5], 0.947; in [6] it was 0.678; in experiment [7] it was 0.403. The composite z-score is 0.432 in experiment [8], 0.978 in experiment [9] and -0.185 in [10]. In experiment [4], the z-score was -1.35 (inactive).
For the compound `CCN1C(=O)[C@H]2[C@H]3[C@H](O)[C@H](O)CC(=NNC(=O)OCc4ccc(OC)cc4)[C@@H]3CC[C@H]2C1=O`, the composite z-score is -0.492 in experiment [1]; 1.08 in [2]; 0.765 in experiment [3]; -0.0766 in experiment [5]; 0.269 in [6]; -0.0752 in experiment [7]. Further, the composite z-score was 0.0539 in experiment [8], -0.808 in [9] and 0.242 in [10]. Also, the z-score in experiment [4] is 0.564 (inactive).
In the case of `CCCCC#C[C@@H]1C=C[C@H](Oc2ccc(C(=O)OC)cc2)[C@@H](COC(=O)OCC)O1`, the composite z-score is 0.716 in [1]; 0.015 in experiment [2]; -0.334 in experiment [3]; 0.785 in [5]; 0.277 in experiment [6]; 0.385 in experiment [7]. The composite z-score in experiment [8] was 1.05; in experiment [9], 0.414; in [10] it was 0.273. The z-score in experiment [4] was 0.545 (inactive).
As for `O=C1[C@H]2[C@H]3[C@H](O)[C@H](O)CC(=NO[C@@H]4O[C@H](CO)[C@@H](O)[C@H](O)[C@H]4O)[C@H]3CC[C@H]2C(=O)N1c1cccc(Oc2ccccc2)c1`, the composite z-score in experiment [1] is 0.0739; in experiment [2] it was -0.187; in experiment [3], -0.478; in [5], 0.73; in experiment [6], 0.67; in experiment [7] it was 0.508. Also, the composite z-score is 0.598 in [8], 0.71 in [9] and -0.204 in [10]. In [4], the z-score was 0.0512 (inactive).
Regarding `CCCNC(=O)OC[C@H]1O[C@H](CCON=Cc2ccc(C(=O)N3[C@H](c4ccc(C)cc4)[C@@H](C)CC[C@H]3C(=O)OC)cc2)C=C[C@@H]1Oc1ccc(OC)cc1`, the composite z-score is 0.463 in experiment [1]; -0.186 in experiment [2]; -0.0627 in [3]; 0.523 in experiment [5]; 0.581 in experiment [6]; 0.417 in experiment [7]. The values for the composite z-score in [8], in experiment [9] and in experiment [10] were 0.355, 0.0399 and 0.446, respectively. Also, in experiment [4], the z-score is -0.357 (inactive).
Take `COC(=O)[C@H](C)NC(=O)CCC1CC(OC(=O)NCCc2ccc(F)cc2)CC2(CCCC(COC(=O)NCCC(C)C)O2)O1` (stereo not given in full): the composite z-score in [1] is 0.597; in experiment [2], -0.185; in [3], -0.269; in experiment [5], 0.866; in experiment [6], -0.102; in experiment [7], 0.0797. For the same compound, the composite z-score turned out to be 0.961 in experiment [8], 0.0468 in experiment [9] and 0.299 in experiment [10]. In addition, the z-score in experiment [4] is -1.56 (inactive).
With `C[C@@H](c1ccccc1)N1C(=O)[C@H]2[C@H]3[C@H](O)[C@H](O)CC(=NOCc4ccccc4)[C@H]3CC[C@H]2C1=O`, the composite z-score in experiment [1] is 0.8; in experiment [2], -0.197; in experiment [3], -0.442; in experiment [5], 0.601; in experiment [6], 0.535; in experiment [7], 0.45. For the same compound, the results for the composite z-score in experiment [8], in [9] and in [10] were 0.44, 0.312 and -0.27, respectively. Besides, the z-score in [4] was -0.0874 (inactive).
Regarding `CC(C)=NOC[C@@H](C)[C@H](OCc1ccccc1)C(C)C`, the composite z-score was -0.229 in [1]; -0.0423 in experiment [2]; 0.631 in experiment [3]; -0.822 in experiment [5]; -1.06 in [6]; -0.602 in experiment [7]. The composite z-score is -0.664 in experiment [8], -0.355 in experiment [9] and 0.927 in experiment [10]. The z-score in experiment [4] was -0.159 (inactive).
`COc1ccc(COC(=O)NN=C2C[C@@H](O)[C@@H](O)[C@@H]3[C@@H]4C(=O)N(C5CCCCC5)C(=O)[C@@H]4CC[C@H]23)cc1`: the composite z-score in experiment [1] was -0.378; in experiment [2], 1.07; in experiment [3] it was 1.47; in experiment [5] it was -0.485; in experiment [6], -0.784; in experiment [7], -0.575. The composite z-score in [8] was -0.558; in experiment [9], -1.45; in [10] it was 0.699. Besides, the z-score in experiment [4] is 1.3 (inactive).
Consider `CC(=O)OC[C@H]1O[C@H](C#Cc2ccccc2)C=C[C@@H]1OC(C)=O`, for which the composite z-score is 1.27 in experiment [1]; -0.0406 in experiment [2]; -0.219 in experiment [3]; 0.338 in experiment [5]; 0.163 in [6]; 0.0278 in experiment [7]. In addition, the composite z-score was found to be 0.59 in experiment [8], 0.57 in experiment [9] and 0.58 in [10]. Also, the z-score in experiment [4] is -1.92 (inactive).
As to `COC(=O)CC=C[C@@H](C)[C@@H](C=NOC[C@H]1O[C@H](c2ccccc2)C=C[C@@H]1Oc1ccc(OC)cc1)NS(=O)(=O)c1ccc(C)cc1`, the composite z-score in experiment [1] was -0.611; in experiment [2], 0.0033; in experiment [3] it was 0.674; in [5], -0.858; in experiment [6] it was -1.78; in [7] it was -0.873. The composite z-score in [8] is -1.2; in experiment [9] it was -0.462; in experiment [10], 0.797. Further, in [4], the z-score is 0.00198 (inactive).
As for `CC(C)=CCCC(C)=CCON=C1C[C@@H](O)[C@@H](O)[C@@H]2[C@@H]3C(=O)N(C(C)(C)C)C(=O)[C@@H]3CC[C@H]12`, the composite z-score in experiment [1] is 0.0059; in experiment [2], 0.0507; in [3] it was -0.396; in experiment [5] it was 0.396; in experiment [6], 0.563; in [7] it was 0.512. For the same compound, the composite z-score in [8] is 0.392; in experiment [9], 0.432; in [10], -0.159. Further, the z-score in experiment [4] was 0.129 (inactive).
With `CO[C@@H]1COC(=O)CC=C[C@@H](C)[C@H](OC)COC(=O)[C@@H](C)COC(=O)CC=C[C@H]1C`, the composite z-score in [1] is 0.474; in [2] it was -0.803; in [3] it was -1.29; in experiment [5], -0.55; in experiment [6], 0.0478; in [7] it was 0.354. The values for the composite z-score in experiment [8], in experiment [9] and in [10] were 0.734, 1.37 and 1.85, respectively. Further, the z-score in experiment [4] is 0.166 (inactive).
As for `CON=C1[C@H]2CCn3c(=O)n(-c4ccccc4)c(=O)n3[C@H]2[C@H](O)[C@@H]2O[C@H]12`, the composite z-score was 0.555 in experiment [1]; -0.198 in experiment [2]; -0.67 in [3]; 0.556 in experiment [5]; 0.81 in experiment [6]; 0.599 in [7]. Besides, the composite z-score in experiment [8] was determined as 0.488; in [9], 0.332; in experiment [10], 0.141. For the same compound, the z-score in [4] was -0.871 (inactive).
For `C=COC[C@@H]1CN2[C@@H](CC[C@@H](C)[C@@H]2c2ccc(Br)cc2)C(=O)O1`, the composite z-score in [1] was 0.0845; in experiment [2], -0.319; in [3], -0.0905; in [5], -0.472; in experiment [6], -0.413; in [7] it was -0.46. Besides, the composite z-score was -0.46 in [8], -0.0521 in experiment [9] and 1.47 in [10]. Also, the z-score in [4] was -0.589 (inactive).
On to `C[C@@H](c1ccccc1)N1C(=O)[C@H]2[C@H]3[C@H](O)[C@H](O)CC(=NO[C@@H]4O[C@H](CO)[C@@H](O)[C@H](O)[C@H]4O)[C@H]3CC[C@H]2C1=O`, for which the composite z-score in [1] was 0.249; in experiment [2], -0.155; in [3], -0.546; in experiment [5] it was 0.559; in [6] it was 0.783; in experiment [7], 0.425. Besides, the composite z-score in experiment [8] turned out to be 1.03; in [9], 0.44; in experiment [10], 0.0882. In addition, the z-score in [4] is 0.0641 (inactive).
